Source: PubChem
The list is not random: actives were taken first. Their share in the collection is about 3.1%.
EPAC1 agonist – Validation qHTS for agonist of cAMP-regulated guanine nucleotide exchange factor 3 (EPAC1); Rap guanine nucleotide exchange factor 3 (Homo sapiens), O95398; EPAC1 Rap1b BODIPY-GDP exchange, fluorescence; Potency, µM, hits mostly activators; 16,000 tested, 1% active; AID 1645883, 2021; further: nearly all actives have a fitted effect of over 70% in size
Target sequence (O95398 whole entry, looked up): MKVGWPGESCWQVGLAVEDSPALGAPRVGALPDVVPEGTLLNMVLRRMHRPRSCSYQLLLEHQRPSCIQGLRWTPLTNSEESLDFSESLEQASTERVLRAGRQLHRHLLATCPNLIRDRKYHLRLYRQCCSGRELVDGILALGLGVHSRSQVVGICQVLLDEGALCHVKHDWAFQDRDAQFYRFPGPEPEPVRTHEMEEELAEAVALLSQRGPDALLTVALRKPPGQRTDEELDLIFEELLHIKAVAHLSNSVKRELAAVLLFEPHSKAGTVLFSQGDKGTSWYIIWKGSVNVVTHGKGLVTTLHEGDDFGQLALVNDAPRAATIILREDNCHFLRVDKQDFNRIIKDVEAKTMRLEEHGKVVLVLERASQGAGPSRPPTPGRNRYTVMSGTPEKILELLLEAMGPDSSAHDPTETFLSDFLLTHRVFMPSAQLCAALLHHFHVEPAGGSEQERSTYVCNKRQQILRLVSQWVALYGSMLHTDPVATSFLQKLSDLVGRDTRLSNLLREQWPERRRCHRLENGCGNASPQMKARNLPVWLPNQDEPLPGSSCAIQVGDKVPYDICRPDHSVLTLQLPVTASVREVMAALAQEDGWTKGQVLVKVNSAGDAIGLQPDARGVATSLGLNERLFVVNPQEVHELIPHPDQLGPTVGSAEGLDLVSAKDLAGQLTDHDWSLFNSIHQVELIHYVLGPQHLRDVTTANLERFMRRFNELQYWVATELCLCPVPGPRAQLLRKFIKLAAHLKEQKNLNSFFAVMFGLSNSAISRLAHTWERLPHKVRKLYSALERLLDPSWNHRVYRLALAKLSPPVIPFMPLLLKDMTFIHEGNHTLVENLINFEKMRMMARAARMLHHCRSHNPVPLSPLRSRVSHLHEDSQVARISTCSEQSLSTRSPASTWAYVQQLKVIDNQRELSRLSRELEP
EPAC2 antag – Validation qHTS for antagonist of cAMP-regulated guanine nucleotide exchange factor 4 (EPAC2). Rap guanine nucleotide exchange factor 4 (Homo sapiens), Q8WZA2. EPAC2 Rap1B BODIPY-GDP exchange, fluorescence. Potency, µM (series often up to 112 µM), most hits filed as inhibitors. 16,000 tested, 1.7% active. AID 1645886, 2021; further: nearly all actives have a fitted effect of over 40% in size
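Fluorescent exchange read-out: 100 nM EPAC2 with 250 nM RAP1B–BODIPY-GDP and 50 uM GDP; BODIPY-GDP release lowers fluorescence. Read at 480/540 nm every 5 min for 30 min at room temperature; normalized to 6.5 mM cAMP.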
Hits are given with their value; - = inactive; ? = inconclusive; ! = a repeat was not active. The call rests on the fitted dose curve; in most records, active means well fitted curve in the direction sought with a large enough effect; inconclusive means small, poorly fitted or top-dose-only effect, or another doubt; inactive means no such curve, though single readings can be large; an effect the other way counts as inactive or inconclusive.

SMILES | EPAC1 agonist | EPAC2 antag
COC(=O)C1=C(C)NC(C)=C(C(=O)OC(C)C)C1c1cccc2nonc12 (stereo unspecified) | - | 50µM!
COc1ccc2c(c1)[C@@]1(C)CCC[C@](C)(CO)C1CC2 (stereo partly specified) | - | 44.7µM
COc1ccc(-n2c(=O)c(-c3cccs3)nc3cnc(N4CCOCC4)nc32)cc1 | ? | -
COC(=O)c1cc(CNC(=O)c2ccccc2OC)cc(NC(=O)c2ccccc2F)c1 | - | -
CCC(=O)O[C@@H]1CC(=O)O[C@H](C)C/C=C/C=C/[C@@H](O)[C@H](C)C[C@H](CC=O)[C@H](OC2O[C@H](C)[C@@H](O[C@H]3C[C@@](C)(O)[C@@H](OC(=O)CC)[C@H](C)O3)[C@H](N(C)C)[C@H]2O)[C@H]1OC (stereo partly specified) | - | -
C=C1CC[C@H](O)CC1=C/C=C1\CCC[C@]2(C)[C@@H]([C@H](C)CCCC(C)(C)O)CC[C@@H]12 | - | -
COc1ccc(CN2CCOc3ccc(CN4CCC(Oc5cccnc5)CC4)cc3C2)c(F)c1 | - | -
COCCn1c(=O)c(-c2cccs2)nc2cnc(N3CCOCC3)nc21 | 112µM | -
C=C[C@@](C)(O)CC[C@@H]1[C@@]2(C)CCCC(C)(C)[C@@H]2CC[C@@]1(C)O | - | ?
CN(C)CCC=C1c2ccccc2COc2ccccc21 | - | -
COCCC(=O)NCC1Cc2cc(Cl)cc(-c3ccc4[nH]ccc4c3)c2O1 (stereo unspecified) | - | -
COc1cc(C)c(C(=O)Oc2cc(C)c(C(=O)O)c(O)c2C)c(OC)c1C | - | 50.1µM
CCCOC(=O)c1cc(O)c(O)c(O)c1 | - | -
CC(C)(C)NC(=O)[C@@H]1C[C@@H]2CCCC[C@@H]2CN1C[C@@H](O)[C@H](Cc1ccccc1)NC(=O)[C@H](CC(N)=O)NC(=O)c1ccc2ccccc2n1 | - | ?
COc1ccc2c(c1)OCC(Cc1ccc(OC)c(OC)c1)C2=O (stereo unspecified) | ? | 45µM
COc1cc(-c2cccc(OC)c2OC)cc2c1OCCN(Cc1cn[nH]c1-c1ccc(Cl)cc1)C2 | - | ?
CCCCC(CC)CN=C(N)NC(N)=NCCCCCCN=C(N)NC(N)=NCC(CC)CCCC (stereo unspecified) | - | 56.2µM
CCOc1ccccc1CN1CCCC(c2nc(C)ncc2-c2ccc(F)cc2)C1 (stereo unspecified) | - | -
COc1ccc(CN2CCC3(CC2)c2ccccc2[C@@H](NC(=O)c2ccccc2OC)[C@@H]3O)cc1O | - | -
Cc1ccc2[nH]nc(C(=O)N3CCOc4ccc(CN5CCc6sccc6C5)cc4C3)c2c1 | - | -
O=C(O)c1ccccc1[O-].O=C(O)c1ccccc1[O-].[Zn+2] | - | -
CC(C)C[C@@H](CO)N1CCN(Cc2ccccc2)CCC1=O | - | ?
Cc1ncsc1CCC(=O)N1CCCC(c2nc(-c3ccncc3)ncc2-c2ccccc2)C1 (stereo unspecified) | - | -
COc1cccc(-c2nc3cc4c(cc3cc2CN(C(=O)c2csc(C)n2)C2CC2)CCC4)c1OC | - | -
C=CS(=O)(=O)N(Cc1ccccc1)[C@H](CO)CC(C)C | - | 79.4µM
SMILES | EPAC1 agonist | EPAC2 antag
Nc1c(N=Nc2ccc(-c3ccc(N=Nc4cc(S(=O)(=O)O)c5ccccc5c4N)cc3)cc2)cc(S(=O)(=O)O)c2ccccc12 | - | 40µM
COC(=O)N1CCC2(CCCN(Cc3cc(C(F)(F)F)cc(C(F)(F)F)c3)C2)CC1 | - | -
C[C@@H]1CN(Cc2ccc3c(c2)CN(Cc2cccn2-c2cccnc2)CCO3)C[C@H](C)O1 | - | -
Cc1ccc(CNc2nc(CN3CCSCC3)nc3ccccc23)o1 | - | -
CC(=O)Oc1ccc2c(c1C(C)C)CCC1C(C)(C)CCC[C@@]21C (stereo partly specified) | 100µM | -
CNc1cc(OC)c(C(=O)N[C@H]2CCN(Cc3ccccc3)[C@H]2C)cc1Cl | - | ?
